A selection: hits, their analogues and other compounds. The true share with any hit is near 11%.
IMPase inh: membrane-permeable compound that blocks inositol monophosphatase | P97697 | CHO-M1 cells, IP1 accumulation, HTRF TR-FRET ratio | inhibition (IP1 accumulation), % at 46.1 µM | 120,000 tested, under 10 active; active = well fitted curve in the direction sought with a large enough effect in the signal ratio, not every such curve was filed as active; inconclusive = small, poorly fitted or top-dose-only effect, or a change in a side signal; inactive = no such curve, though single readings can be large or run the other way; the % refers to the signal ratio;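 also: cells stimulated with carbachol in lithium chloride buffer; plate controls were DMSO basal wells for no effect and reference inhibitor wells for full effect; higher means more IMPase inhibition seen as more IP1 and lower FRET ratio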
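CHO-M1 cells (CHO stably expressing M1 receptor), compound up to 46 uM final, stimulated with carbachol (50 uM as added) in buffer with 50mM LiCl, pH 7.4, 30 min at 37C. Cytosolic IP1 read by TR-FRET; AC50 from Hill fits.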
ALDH1A1 inh: blocks purified human ALDH1A1 activity; P00352; Purified ALDH1A1, NADH fluorescence, propionaldehyde substrate; Potency, µM (titrated, usually from 75.3 µM), without a hit: at the top dose activity, negative = inhibition, actives largely listed as inhibitors; 7.3% of 220,000 active; active = well fitted inhibition curve with a large enough effect, not every such curve was filed as active; inconclusive = small, poorly fitted or top-dose-only effect, or another doubt; inactive = no such curve, though single readings can be large or run the other way;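 also: potency is read from the fitted curve at half-maximal effect; plate controls were no enzyme wells and a reference inhibitor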
NPSR antag: antagonists of human neuropeptide S receptor cAMP signaling | 1% of 220,000 active | Potency, µM (series often up to 38.3 µM), inactives show at the top dose activity change, negative = inhibition, most hits filed as inhibitors | CHO-NPSR cells, cAMP TR-FRET, antagonist mode; also: potency is read from the fitted curve at half-maximal effect; nearly all actives have a fitted effect of over 50% in size
Target sequence (Q6W5P4 whole entry, looked up): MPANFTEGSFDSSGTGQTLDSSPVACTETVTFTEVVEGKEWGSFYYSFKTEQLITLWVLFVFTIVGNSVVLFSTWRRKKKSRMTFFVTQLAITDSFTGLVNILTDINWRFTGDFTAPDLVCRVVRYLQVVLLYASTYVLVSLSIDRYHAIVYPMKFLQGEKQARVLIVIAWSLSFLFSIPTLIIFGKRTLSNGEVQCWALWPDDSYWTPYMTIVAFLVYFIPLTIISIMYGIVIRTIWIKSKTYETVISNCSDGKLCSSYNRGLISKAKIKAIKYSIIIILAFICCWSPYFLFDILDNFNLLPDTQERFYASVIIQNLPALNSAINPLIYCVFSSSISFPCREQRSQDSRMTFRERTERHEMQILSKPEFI
HPGD block: HPGD (human) dehydrogenase inhibition; purified HPGD, NADH fluorescence kinetic, PGE2 substrate; AID 894; Potency, µM, inactives show at the top dose activity change, negative = inhibition, hits mostly inhibitors; 4.3% of 150,000 active; active = well fitted inhibition curve with a large enough effect, not every such curve was filed as active; inconclusive = small, poorly fitted or top-dose-only effect, or another doubt; inactive = no such curve, though single readings can be large or run the other way; also: potency is read from the fitted curve at half-maximal effect
Target sequence (P15428 whole entry, looked up): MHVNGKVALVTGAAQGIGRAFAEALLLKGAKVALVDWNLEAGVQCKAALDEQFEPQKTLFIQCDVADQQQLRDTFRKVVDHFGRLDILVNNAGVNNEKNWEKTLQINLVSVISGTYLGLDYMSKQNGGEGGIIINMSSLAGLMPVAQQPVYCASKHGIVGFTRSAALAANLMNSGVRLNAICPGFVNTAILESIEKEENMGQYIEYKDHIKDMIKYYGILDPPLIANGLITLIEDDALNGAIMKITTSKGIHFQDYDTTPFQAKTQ
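NADH formation kinetics: reaction with 30 uM PGE2 and 1 mM NAD+ (final), 20 nM enzyme, Tris-HCl pH 8 with Tween 20, after 15 min compound preincubation at room temperature. Fluorescence change, last versus first of five reads.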
IMPase Li cell: IMPase inhibition in cells with lithium potentiation; CHO-M1 cells, IP1 TR-FRET (IP-One), carbachol + lithium; Potency, µM (doses to about 59.4 µM), for inactives: top-dose activity, negative = IMPase inhibition, usual class: inhibitors; 0.35% of 210,000 active; AID 1457;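 also: IP1 builds up when IMPase is blocked and the TR-FRET signal falls; potency is read from the fitted curve at half-maximal effect; plate controls were basal vehicle for no effect and high inhibitor control for full effect; nearly all actives have a fitted effect of over 50% in size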
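Lithium-sensitised IP1 accumulation assay; M1-expressing CHO cells treated 30 min at 37C with compound. Competitive antibody detection by time-resolved FRET followed a 10 min room-temperature lysis step.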
PNC inhibitor: inhibitors of perinucleolar compartment assembly; activity change (PNC), negative = inhibition, % at 10 µM; AID 2417; PC3M PTB-GFP, PNC prevalence imaging, 16 h; hits give low values; 3.1% of 140,000 active;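 active = readout at or below -70, meaning at least 70% loss of cells showing the perinucleolar compartment, a nuclear body marking cancer cells; inconclusive = readout between -30 and a set limit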;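 also: plate controls were DMSO wells for no effect and camptothecin positive control wells for full effect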
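Read-out is percentage of cells bearing a perinucleolar compartment, from automated 20x imaging of fixed, Hoechst-stained PC3M PTB-GFP cells. Cells were seeded 4 h, then exposed 16 h to compound (23 nl of library stock) in duplicate plates.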
Numbers without * were called inactive; u = inconclusive; x = no result shown; [ ] = dose if it differs, or a comment. Unless noted, calls follow the shape of the dose curve; as a rule, active = well fitted curve in the direction sought with a large enough effect; inconclusive = small, poorly fitted or top-dose-only effect, or another doubt; inactive = no such curve, though single readings can be large; an effect the other way counts as inactive or inconclusive. Unless noted, % is scaled to controls: 0 for no effect and ±100 for the full control effect.

SMILES	IMPase inh	ALDH1A1 inh	NPSR antag	HPGD block	IMPase Li cell	PNC inhibitor
COc1cc(/C=C(\C#N)C(=O)c2ccc(O)c(O)c2)cc(I)c1O	6	u	-15%[46.1 µM]	18µM*	8%	x
COc1ccc(N(C(=O)CNC(=O)c2ccco2)C(C(=O)NC2CCCC2)c2ccncc2)cc1 (stereo not given)	x	-5%	0%	x	5%	x
CCc1ccc(NC(=S)NC(=O)c2c(-c3ccccc3Cl)noc2C)cc1	x	x	-34%	x	x	x
Cc1nc2nc(-c3ccccc3)cn2nc1C	-13	u	4%[46.1 µM]	u	u	15
CC1(C)C(=O)Nc2ccccc2N1C(=O)COC(=O)c1cc([N+](=O)[O-])ccc1N	14	u	5%[46.1 µM]	2%	2%	44
O=C(C1=C[C@H](c2ccc(Br)cc2)C[C@H](OCCCCO)O1)N1CCN(Cc2ccc3c(c2)OCO3)CC1	x	u	u	x	8%	x
Clc1ccc(C2CC(c3ccco3)n3ncnc3N2)cc1Cl (stereo not given)	18	32µM*	-15%	-3%	8%	0
COc1ccc(N=C2NN=C(c3ccc4c(c3)OCCO4)CS2)cc1	-19	25µM*	-7%[46.1 µM]	-3%	u	30
COc1ccc(O)c(C(=O)CC(=O)c2ccc(F)cc2)c1	2	1%	-19%[46.1 µM]	-29%	23%[38.3 µM]	-2
C=CCOc1ccccc1CNCCNC(=O)c1nonc1N	x	-1%	4%	x	5%	x
O=C(c1ccc(Cl)cc1)N1CCN(C(=O)c2ccco2)CC1	1	25µM*	-6%[46.1 µM]	-5%	5%[38.3 µM]	-100*
CCOC(=O)c1cc2c(=O)n3ccccc3nc2n(Cc2ccco2)c1=NC(=O)c1cccnc1	u	3%	-18%[46.1 µM]	x	x	18
c1cncc(-c2ccc3ncnc(NC4CCNCC4)c3c2)c1	x	-6%	x	x	9%	x
Oc1ccc(-c2nc3cnccn3c2Nc2ccc3c(c2)OCCO3)cc1	8	40µM*	-14%[46.1 µM]	11µM*	9%[38.3 µM]	-19
Cc1ccc(S(=O)(=O)N(CC(=O)Nc2cccc(N(C)S(C)(=O)=O)c2)c2ccc(Cl)c(Cl)c2)cc1	-1	4%	u	-13%	22%[38.3 µM]	u
COc1ccccc1N1C(=O)S/C(=C\c2cc(C)n(C)c2C)C1=O	x	14µM*	-13%	x	8%	x
Fc1ccccc1Nc1n[nH]c(=S)s1	x	7.1µM*	-5%	x	7%	x
Cn1c(=NC(=O)CCl)sc2ccccc21	0	0.71µM*	-12%[46.1 µM]	-12%	-9%[38.3 µM]	u
Cc1cc(C)cc(OCC(=O)Nc2ccc3c4c(cccc24)CC3)c1	3	0%	-19%[46.1 µM]	-12%	-20%[38.3 µM]	9
COc1ccc(-n2nc3cc(C)c(NC(=S)NC(=O)c4ccccc4C)cc3n2)cc1	-10	u	u	-13%	13µM*	17
CCOC(=O)CSc1nnc(CNC(=O)c2ccc(S(=O)(=O)N3CCCC3)cc2)n1C	-2	19µM*	-1%[46.1 µM]	-2%	22%[38.3 µM]	26
O=S(=O)(c1ccc(NC(=S)N/N=C/c2cccc(Oc3ccccc3)c2)cc1)N1CCOCC1	x	1%	-16%	x	9%	x
COc1cccc(-n2c(COc3ccc(C)cc3)nnc2SCC(=O)O)c1	-3	-14%	14%[46.1 µM]	25µM*	-8%[38.3 µM]	51
CSc1nnc(NC(=O)CCc2ccccc2)s1	-6	u	-9%[46.1 µM]	-24%	28µM*	30
COc1ccc(OC)c(NC(=O)N2CCCC(C)C2)c1 (stereo not given)	x	x	1%	x	x	x
SMILES	IMPase inh	ALDH1A1 inh	NPSR antag	HPGD block	IMPase Li cell	PNC inhibitor
Cc1nnc(NC(=O)CSc2cn(Cc3ccccc3)c3ccccc23)s1	3	u	u	-1%	-13%[38.3 µM]	-26
COC(=O)c1cccc(NC(=O)NC23CC4CC(CC(C4)C2)C3)c1	12	32µM*	u	u	55%[38.3 µM]	u
COc1ccc(CNS(=O)(=O)NCc2ccc(C)cc2)cc1	x	5%	6%	x	8%	x
COc1ccc(OC)c(NC(=O)c2cc(-c3ccc(C)cc3O)n[nH]2)c1	-11	0%	-13%[46.1 µM]	-12%	4%[38.3 µM]	56
COC(=O)[C@@H]1C[C@H]1[C@@H](NC(=O)Oc1ccc(F)cc1)c1ccccc1	x	7.9µM*	x	-6%	-4%	x
COc1ccc2nc(NC(=O)CSc3nnnn3C3CCCCC3)sc2c1	4	u	u	-17%	1%[38.3 µM]	5
O=C(CSc1nc2ccccc2s1)Nc1ccc(Cl)c(C(=O)O)c1	x	2.5µM*	14%	x	2%	x
Cc1cccc(N2C(=O)CC(Sc3nc(C)cc(C)n3)C2=O)c1 (stereo not given)	1	u	-9%[46.1 µM]	-26%	-13%[38.3 µM]	-15
O=C(NCc1ccco1)c1cnc2sccn2c1=O	-6	u	2%[46.1 µM]	u	29%[38.3 µM]	u
COc1cccc(C(=O)Nc2ccc3c(c2)C(=O)N(CCC(=O)O)C3=O)c1	9	13%	-3%[46.1 µM]	-14%	6%[38.3 µM]	u
Clc1ccc(C2=Nc3cc(Cl)ccc3OC2)cc1	x	5%	5%	x	19%	x
COc1ccc2c(c1)OCC1=C2CCC2(C)C(=O)CC=C12 (stereo not given)	9	u	0%[46.1 µM]	u	26%[38.3 µM]	u
Cc1ccc(S(=O)(=O)NCCC(=O)Nc2nnc(C)s2)cc1	-10	u	-4%[46.1 µM]	-4%	-9%[38.3 µM]	4
CNC(=O)CSc1nc2c([nH]c3ccccc32)c(=O)n1CCOC	x	u	-3%	x	-12%	x
Cc1ccc(-c2csc(N/N=C/C=C/c3ccccc3)n2)cc1	3	22µM*	-5%[46.1 µM]	-26%	-11%[38.3 µM]	90
CC(C)(C)NC[C@@H](O)COc1nsnc1N1CCOCC1	x	7%	x	-12%	8%	x
COc1cccc(N2CCN(C(=O)c3ccc(CSc4nc5ccncc5[nH]4)cc3)CC2)c1	x	22µM*	10%	-6%	7%	19
COC(=O)c1ccccc1NC(=O)CN(C)S(=O)(=O)c1ccc(OC)c(C)c1	10	u	5%[46.1 µM]	u	40%[38.3 µM]	3
CCN=C(Nc1ccc2c(c1)OCO2)SC1CC(=O)N(c2ccccc2F)C1=O (stereo not given)	0	18µM*	-17%[46.1 µM]	-5%	1%[38.3 µM]	-17
Cc1cccc(N2CC(C(=O)OCC(=O)c3ccc(OC(=O)c4cccs4)cc3)CC2=O)c1C (stereo not given)	-4	-2%	-8%[46.1 µM]	-13%	3%[38.3 µM]	-83*
N#Cc1c(N)sc(=S)c2c1CCCCC2	0	u	-10%[46.1 µM]	16µM*	10%	44
CCCCC(=O)NN(C)c1nc(-c2ccccc2)nnc1C(F)(F)F	-5	-3%	-9%[46.1 µM]	-15%	16%[38.3 µM]	1
COc1cccc(-c2nc(NC3CCNCC3)c3ccccc3n2)c1	x	32µM*	x	x	32%	x
O=C(O)C1C2C=CC(O2)C1C(=O)Nc1ccc2c(c1)OCCO2 (stereo not given)	1	11µM*	5%[46.1 µM]	-6%	-5%[38.3 µM]	-11

Bioassay records: PubChem BioAssay, National Center for Advancing Translational Sciences (NCATS)
